For 14 molecules, growth results are on record in PubChem BioAssay (NCI).

The structures appear in SMILES notation. “And” between values parts separate entries of the source, which are not always exact repeats. Identical values can stand only once. Compounds without any hit were thinned out: in the full panel of roughly 83,000, 20% have a hit.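 Single-dose data. Exposure time 48 hours. Values below 10 considered active.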 The source made the active and inactive calls. Where a SMILES comes first, the peptide text is derived from it. [ ]: non-standard residue; d: D form. ξ: configuration not given here. ξV = CC(C)C(N)C(=O)O

Holding throughout (assay): NCI-60 one-dose screen, 48 h (100 = growth as untreated, 0 = no growth, -100 = all killed)
For test [1], the system named is HCT-15 colon. As to conditions: 10 µM.
In test [2] the test system is HT29 colon. The settings on record: 10 µM.
Test [3] deals with SNB-19 CNS. As to conditions: 10 µM.
In test [4] the test system is U251 CNS. As to conditions: 10 µM unless noted.
The test system of test [5] is PC-3 prostate. As to conditions: 10 µM.
The test system of test [6] is SK-MEL-5 melanoma. The settings on record: 10 µM unless noted.
Test [7] concerns UACC-62 melanoma.
Test [8] has as its system LOX IMVI melanoma. As to conditions: 10 µM unless noted.
Test [9] concerns SK-MEL-28 melanoma. As to conditions: 10 µM.

In the case of `CC(C)(C)CC(C)(C)c1ccc(OCCO)cc1`, the growth in [1] was 99.8% (inactive); in test [2] it was 99.3% (inactive); in test [3] it was 106% (inactive); in [4] it was 104% (inactive); in [5], 117% (inactive); in test [6] it was 119% (inactive). The growth in [7] (10 µM) was 106% (inactive); in [8], 99.1% (inactive); in test [9], 141% (inactive).

For the molecule `Cc1nc(N=C(N)N)nc2ccc3ccccc3c12`, the growth was 71.8% (inactive) in test [1]; 1.55% (active) in test [2]; -11.5% (active) in test [3]; -17% (active) in test [4]; -19.2% (active) in test [5]; 2.88% (active) in test [6]. Moreover, the growth was -20.9% (active) in [7] (10 µM), 2.45% (active) in test [8] and -0.847% (active) in [9].

Consider `CS(=O)(=O)OC1CC(n2ccc(=O)[nH]c2=O)OC1COC(c1ccccc1)(c1ccccc1)c1ccccc1` (stereo not drawn), for which the growth in [1] was 93.7% (inactive); in [2], 96.1% (inactive); in [3] it was 99.8% (inactive); in [5], 91.3% (inactive); in [6], 101% (inactive); in [7] (10 µM) it was 97.7% (inactive). For the same molecule, the growth in test [9] was 104% (inactive).

As to `Nc1nc(=S)c2ncn(C3OC(CO)C(O)C3O)c2[nH]1` (stereo not drawn), the growth in test [1] is 107% (inactive) and 9.43% (active); in [2] it was 100% (inactive) and 14.3% (inactive); in test [3], 107% (inactive) and 78.6% (inactive); in test [4], 105% (inactive) and 54.1% (inactive); in [5], 33.4% (inactive); in test [6] it was 116% (inactive) and 22.7% (inactive). Further, the growth in [7] (10 µM) is 102% (inactive) and 0.101% (active); in test [8] it was 104% (inactive) and 7.31% (active); in test [9] it was 115% (inactive) and 50.8% (inactive).

For `COC1OCC(O)C(O)C1O` (stereo not drawn), the growth was 98.5% (inactive) in test [1]; 104% (inactive) in test [2]; 113% (inactive) in test [3]; 94.5% (inactive) in test [4]; 92.4% (inactive) in [5]; 101% (inactive) in test [6]. Also, the growth was 105% (inactive) in test [7] (10 µM), 95.3% (inactive) in test [8] and 106% (inactive) in test [9].

Take `OC(CN1CCCC2CCCCC21)c1cc2ccccc2c2ccccc12` (stereo not drawn): the growth in test [1] is 22.5% (inactive); in test [2], 1.91% (active); in [3], 43.6% (inactive); in test [4] it was 28.2% (inactive); in test [5], 38.5% (inactive); in test [6], -84.6% (active). In addition, the growth in test [8] is -19.9% (active); in test [9] it was 49.4% (inactive).

Regarding `Nc1ccc2cc3ccc(N)cc3nc2c1`, the growth is 105% (inactive) and 15.3% (inactive) in test [1]; 105% (inactive) and 4.36% (active) in test [2]; 108% (inactive) and 30.4% (inactive) in [3]; 104% (inactive) and 8.67% (active) in test [4]; 94.5% (inactive) and 14.4% (inactive) in [5]; 105% (inactive) and -3.97% (active) in [6]. Moreover, the growth was 109% (inactive) and -35.5% (active) in [7] (10 µM); 105% (inactive) and -30.1% (active) in test [8]; 108% (inactive) and -6.93% (active) in [9].

`CC1=CC(C)=Nc2ccc(Cl)cc2N1`: the growth in [1] is 113% (inactive); in test [2] it was 119% (inactive); in test [3], 106% (inactive); in [4] it was 101% (inactive); in test [5], 91.9% (inactive); in [7] (10 µM) it was 103% (inactive). For the same molecule, the figures for the growth in test [8] and in test [9] were 91.4% (inactive) and 124% (inactive), respectively.

`CCCCCCCCCCCCSC(=NC)NC`: the growth in test [1] was -25.5% (active) and -28.8% (active); in [2], 0.0905% (active) and 2.56% (active); in test [3], 42.6% (inactive) and 91.6% (inactive); in test [4], 8.04% (active) and 34.5% (inactive); in test [5] it was 42% (inactive) and 67.3% (inactive); in [6], -5.79% (active) and 69.5% (inactive). In addition, the growth in test [7] (10 µM) is -58.4% (active) and 61.4% (inactive); in test [8], -39.5% (active) and 26.8% (inactive); in test [9] it was 26.8% (inactive) and 68.5% (inactive).

Turning to `O=[N+]([O-])C1=C(c2ccccc2)SC=C(c2ccccc2)S1`, the growth in test [1] was 58.7% (inactive); in test [2], 69.8% (inactive); in [3], 78.3% (inactive); in [4], 51.5% (inactive); in [5] it was 62% (inactive); in [6] it was 87% (inactive). Moreover, the growth is 54.5% (inactive) in test [7] (10 µM), 4.56% (active) in test [8] and 88.2% (inactive) in test [9].

Turning to `CSC1SCC2C(=O)N(C)C(C(C)C)C(=O)OCC(NC(=O)c3cnc4ccccc4n3)C(=O)NC(C)C(=O)N(C)C1C(=O)N(C)C(C(C)C)C(=O)OCC(NC(=O)c1cnc3ccccc3n1)C(=O)NC(C)C(=O)N2C` (stereo not drawn), the growth in [1] was 4.08% (active); in test [2] it was 2.66% (active); in [3], -13.3% (active); in test [4], 5.23% (active); in test [5] it was -12.7% (active); in [6], -73.1% (active). The growth in [7] (10 µM) is -77% (active); in test [8] it was 3.98% (active); in test [9] it was -13.9% (active).

As to `CC(C)C1=C(O)C2=C(C(=O)C1=O)C1(C)CCCC(C)(C)C1CC2O` (stereo not drawn), the growth in [7] (100 µM) was -73.2% (active) and -96.5% (active).

For `CC[N+](CC)=c1ccc2nc3c(cc(N)c4ccccc43)oc-2c1`, the growth was -54.6% (active) in test [1]; 5.58% (active) in [2]; -64.3% (active) in test [3]; -76.1% (active) in [4]; -48.8% (active) in test [5]; -79.9% (active) in [7] (10 µM). Besides, the growth in test [8] was -58.7% (active); in [9], -61.8% (active).

In the case of `CC(C)C(NC(=O)CN)C(=O)O` (stereo not drawn) (H-Gly-[ξV]-OH), the growth in test [1] was 109% (inactive) and 106% (inactive); in test [2] it was 101% (inactive) and 100% (inactive); in [3], 106% (inactive); in test [4], 102% (inactive) and 98.9% (inactive); in test [5], 92.6% (inactive) and 88.6% (inactive); in [6], 104% (inactive) and 102% (inactive). Further, the growth in test [7] (10 µM) is 104% (inactive) and 94.5% (inactive); in [8], 101% (inactive) and 102% (inactive); in test [9] it was 109% (inactive) and 107% (inactive).
